# Compound activity deposited in PubChem by several laboratories.
# Sampled rows, rich in hits. Any-hit rate of the full collection: about 4.2%.
# FBA Mtb inh: Mtb fructose-bisphosphate aldolase inhibition; P9WQA3; purified M. tuberculosis FBA, fluorescence read-out; inhibition, % at 1 µM; 2.3% of 360,000 active; in the data active = inhibition above about 27%;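 note: 0% = vehicle and 100% = reference inhibitor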
# RecA splice inh: blocks M. tuberculosis RecA intein splicing; 0.75% of 290,000 active; inhibition, % (concentration not given with the values); P9WHJ3; cell-free RecA intein splicing, fluorescence; in the data active = inhibition above about 30%;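 note: 0% = vehicle wells and 100% = reference inhibitor control wells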
# Target sequence (P9WHJ3 whole entry, looked up, canonical isoform): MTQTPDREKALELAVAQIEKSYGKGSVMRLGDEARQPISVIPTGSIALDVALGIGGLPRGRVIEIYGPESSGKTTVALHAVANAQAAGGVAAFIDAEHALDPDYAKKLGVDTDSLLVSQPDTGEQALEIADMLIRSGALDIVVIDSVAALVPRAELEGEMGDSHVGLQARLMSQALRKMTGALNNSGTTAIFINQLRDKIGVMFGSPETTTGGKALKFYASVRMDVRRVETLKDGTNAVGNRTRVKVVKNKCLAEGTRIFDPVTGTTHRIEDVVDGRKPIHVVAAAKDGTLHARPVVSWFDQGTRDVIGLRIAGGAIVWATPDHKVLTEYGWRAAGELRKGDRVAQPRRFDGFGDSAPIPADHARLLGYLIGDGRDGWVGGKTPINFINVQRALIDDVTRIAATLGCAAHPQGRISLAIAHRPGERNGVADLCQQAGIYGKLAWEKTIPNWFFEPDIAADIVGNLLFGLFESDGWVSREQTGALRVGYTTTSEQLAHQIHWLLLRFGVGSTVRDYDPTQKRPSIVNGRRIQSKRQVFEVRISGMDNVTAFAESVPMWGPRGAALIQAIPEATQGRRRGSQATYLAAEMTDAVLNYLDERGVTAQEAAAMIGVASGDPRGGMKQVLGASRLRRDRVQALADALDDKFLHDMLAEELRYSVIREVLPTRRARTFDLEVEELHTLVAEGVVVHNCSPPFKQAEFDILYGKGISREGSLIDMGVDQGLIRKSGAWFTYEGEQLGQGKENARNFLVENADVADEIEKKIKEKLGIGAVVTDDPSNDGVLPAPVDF
# Mtb betalactam: beta-lactam sensitization of Mtb H37Rv; 0.27% of 330,000 active; inhibition, % at 25 µM; M. tuberculosis H37Rv growth with meropenem, percent inhibition; AID 434955; call rule not given here;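 note: growth measured after seven days incubation then overnight dye step; 0% = bacteria only wells and 100% = bacteria with antibiotic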
# GDH-TPI counter: GDH-TPI coupled enzyme inhibition counter-screen; GDH-TPI coupled enzyme counterscreen, NADH absorbance; inhibition, % at 4.8 µM; 1.2% of 360,000 active; AID 588335;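 note: 0% = DMSO wells and 100% = wells lacking the enzyme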
# CCHF vOTU inh: blocks the CCHF virus ovarian tumor domain protease. CCHFV vOTU protease, Pep-AMC fluorescence. inhibition, % at 11.5 µM. 0.55% of 370,000 active. AID 651958; note: 0% = vehicle wells with enzyme and 100% = no enzyme wells
# Starred values were filed as active, the others as inactive; i = inactive; . = no result shown; + = active, no number. Cut-off read from the data, not from the text of the source, unless noted: active = inhibition above about 30%; inactive = the rest.
SMILES,FBA Mtb inh,RecA splice inh,Mtb betalactam,GDH-TPI counter,CCHF vOTU inh
CCN(CC)Cc1c(O)ccc2c(=O)c(Oc3ccccc3OC)c(C)oc12,+,-4,-4,22,-221
Cc1nn(-c2ccccc2)c(Cl)c1/C=N/Nc1ccc(S(=O)(=O)Nc2ccccc2C(=O)O)cc1[N+](=O)[O-],-6,25,15,47*,-4
COc1ccccc1-c1nnc2n1N=C(c1ccc(O)c(O)c1)CS2,-5,-7,4,36*,.
O=[N+]([O-])c1ccc(/C=N/Nc2ccccn2)cc1,-3,0,19,13,-3
COC(=O)c1ccc(NC2=CC(=O)CC(C)(C)C2)cc1,4,0,10,44*,8
Nc1nc(NCCO)nc(NCc2ccccc2)c1[N+](=O)[O-],0,-1,4,25,.
CCc1cc2c3c(c(=O)oc2cc1O)CCCC3,+,-11,-9,13,-216
CC(C)(C)c1ccc(C#C[C@@H]2C=C[C@@H](O)[C@@H](CO)O2)cc1,.,.,.,.,8
CCN=C1NC(c2ccccc2C(F)(F)F)C(C(=O)OC)=C(C)N1Cc1ccc(C(F)(F)F)cc1 (configuration not stated),.,.,.,.,4
O=C(NC1CCCCCC1)c1cc2c(=O)n3ccccc3nc2s1,+,-64,1,18,-144
Clc1ccc2nc3ccccn3c2c1,178*,0,81,8,-182
COC(=O)C1(CCSC)NC(c2ccc(O)cc2)C2C(=O)N(c3ccc(F)cc3)C(=O)C21 (configuration not stated),114*,-1,4,8,4
CCN(CC)C(=O)CC[C@H]1CC[C@]2(CCCN(Cc3cccc4ccccc34)C2)O1,.,.,.,.,9
Cc1ccc(C)n1-c1ccc(C(=O)NCc2cccnc2)cc1,31*,2,0,3,.
Cc1ccc(/C=N/NC(=O)c2nnn(-c3nonc3N)c2CSc2ccccc2)cc1,-1,1,-1,12,-2
CCOCCCNC(=O)/C(C#N)=C/c1ccc([N+](=O)[O-])o1,1,29,100,46*,-11
Cc1ccc(SCc2cc(=O)n3[nH]c(C)nc3n2)cc1,11,3,38,-3,8
COC(=O)[C@]12C[C@H](CC(=O)NCc3cccc(C(F)(F)F)c3)C(=O)N(CCc3ccc(OC)c(OC)c3)C1=C[C@H](C1CCCC1)O[C@@H]2C,.,.,.,.,21
O=C(Nc1ccc(F)cc1)Nc1nnc(-c2ccncc2)s1,1,2,-3,35*,-5
Nc1[nH]c(C(=O)c2ccccc2)c(-c2cccc(C(F)(F)F)c2)c1C(=O)NCCc1c[nH]c2ccccc12,.,.,.,.,6
COc1cccc(CNC(=S)Nc2ccc3c(c2)c(=O)n(C)n3C)c1,26,.,.,15,-81
COc1ccc(/C=C/C(=O)c2ccoc2)cc1,1,-3,73,38*,0
C=CCn1c(SCC(=O)Nc2ccccc2OC)nnc1-c1ccco1,.,0,.,.,3
Cc1ccccc1CC(=O)N1CCC(n2nnc3ncccc32)CC1,.,.,.,.,-5
O=C(CN1C(=O)NC2(CCCC2)C1=O)Nc1ccccc1C(F)(F)F,1,-3,-9,-5,1
SMILES,FBA Mtb inh,RecA splice inh,Mtb betalactam,GDH-TPI counter,CCHF vOTU inh
Cc1ccc(S(=O)(=O)N2C[C@H]3C(=O)C[C@@H](c4ccc(Cl)cc4)N(S(=O)(=O)c4ccc(C)cc4)[C@H]3C[C@H]2c2ccc(Cl)cc2)cc1,3,.,.,.,6
C=CCNc1nnc(-c2ccncc2)s1,181*,-1,-11,12,-60
O=C(Cc1ccccc1F)Nc1nnc(-c2cccnc2)s1,.,.,.,.,-4
CC(C)C(=O)OCCCN1C(=O)CCC12CCC(c1ccccc1)CC2 (configuration not stated),.,.,.,.,7
CCCN1CCCCC(NC(=O)OC(C)(C)C)C1=O (configuration not stated),.,.,.,.,-10
C[C@@H]1OC(c2ccccc2)N(C)[C@H]2C[C@H]3c4[nH]c5cccc(-c6ccccc6)c5c4CCN3C[C@@H]12 (some centres not stated),.,.,.,.,1
CCOC(=O)c1c(NC(=O)COC(=O)c2ncc(Cl)c(Cl)c2Cl)sc(C(=O)N(C)C)c1C,-3,38*,.,5,.
CCCc1cc(NCCCN(C)C)n2c(nc3ccccc32)c1C#N,112*,-127,11,6,-167
CN=C1c2cc3c(Br)c(OC)ccc3n2CCN1C,0,3,35,32*,18
Cc1cc(OC(C)C(=O)NCc2ccccn2)c2c(C)c(Cc3ccccc3)c(=O)oc2c1 (configuration not stated),4,1,3,9,-2
COc1ccc2[nH]c3c(c2c1)CCn1c-3nc2ccccc2c1=O,16,-23,-1,59*,.
COc1ccc(-c2cn(Cc3ccc(C(N)=O)cc3)c(-c3ccncc3)n2)cc1,0,.,6,5,11
O=C1CC(C(=O)Nc2ccc(Cl)cc2)S/C(=N\N=C\c2ccco2)N1 (configuration not stated),-2,-3,-4,56*,11
CCCCNC(=O)c1cc2c(=O)n3cccc(C)c3nc2n(CCN2CCOCC2)c1=N,137*,-128,-6,14,-105
CC(=O)C1(C(=O)NCc2ccccc2)CC(c2ccccn2)=NO1 (configuration not stated),.,.,.,.,5
CCOC(=O)N/N=C/c1ccc(F)cc1F,1,2,8,5,2
O=C(Nc1sccc1C(=O)NCc1ccco1)c1cccnc1,1,4,61,32*,-4
C=CCN(CC#Cc1ccc(C(F)(F)F)cc1)CC=C,.,.,.,.,2
COC(=O)C1=C(C)N(Cc2ccc(Br)cc2)C(=S)NC1c1cccc(Br)c1 (configuration not stated),.,.,.,.,9
O=C(O)c1ccccc1-c1ncc(-c2ccccc2)o1,123*,-2,-1,18,-7
Cn1c(SCC(=O)Nc2ccccc2-c2ccccc2)nnc1-c1cnccn1,.,.,.,.,9
COC(=O)[C@@]12CCCCC3=C1N(CCC3)C(=O)[C@H]2CC(=O)N1CCC(c2ccccc2)CC1,.,.,.,.,11
COc1ccc2[nH]c(C(=O)N/N=C/c3ccccc3OC)cc2c1,5,-5,-4,38*,14
Nc1nc2nccc(-c3ccc(Cl)cc3)n2n1,+,.,2,34*,-244
CCn1cc(C(=O)NCc2ccco2)c(=O)c2cc(F)c(N3CCN(C(=O)c4ccco4)CC3)cc21,20,1,100,3,-3
CN(C)Cc1c(O)c(Cl)cc2c3c(c(=O)oc12)CCCC3,+,-149,12,19,-211
CCOC(=O)C1=C(O)C(=O)N(c2ccc(S(N)(=O)=O)cc2)C1c1cccc([N+](=O)[O-])c1 (configuration not stated),3,1,-6,32*,7
Cc1ccc[n+](CC(=O)Nc2ccc([N+](=O)[O-])cc2)c1,2,-1,-6,42*,-9
O=c1[nH]c(=S)n(-c2cccc(Cl)c2)c(O)c1/C=N/N1CCOCC1,-4,-4,5,35*,-13
CCN1C(=C2C(=O)c3ccccc3C2=O)C=Cc2ccccc21,-12,-2,1,9,10
